Most compounds without a hit are left out; they make up all but 2.9% or so of the library.
SMARCA2 activ = SMARCA2 (BRM) function activators, primary screen, cell-based, luminescence, high throughput | MG213 cells, MMTV-luciferase reporter, dexamethasone, overnight | activation, % at 9.1 µM | hit rate 1% among 370,000 | AID 652017, 2013; in the data active = activation above about 7.8%;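 note: 0% = vehicle wells and 100% = reference activator wells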
KLK7 zymogen act = proKLK7 zymogen activators, primary screen, biochemical, fluorescence intensity. Kallikrein-7 (Homo sapiens), P49862. activation, % at 7 µM. hit rate 0.9% among 370,000. purified proKLK7, EDANS-DABCYL substrate fluorescence; 100% is mature enzyme control, 0% vehicle;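 active = activation above the mean of all tested compounds plus 3 SD, computed per campaign excluding outliers beyond control limits, cut at about 13% in these data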
FXN GAA850 act = FXN promoter activators, primary screen, cell-based, luciferase luminescence, HEK293 lucGAA850 | HEK293 lucGAA850 FXN promoter luciferase reporter, 24 h; percent of 10 µM SAHA response | activation, % at 6 µM | hit rate 0.56% among 360,000;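 active = activation above the average of all compounds screened plus 3 SD, cutoff fixed separately per campaign, cut at about 7.5% in these data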;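 note: 0% = DMSO wells and 100% = 10 µM SAHA wells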
FAS TE block = FAS thioesterase domain inhibitors, primary screen, biochemical, fluorescence intensity, uHTS. recombinant FAS-TE, OMFH fluorogenic substrate, fluorescence endpoint. hit rate 0.67% among 360,000. inhibition, % at 15 µM. AID 602261, 2012. Fatty acid synthase (Homo sapiens), P49327;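 active = compounds whose normalised, plate-corrected inhibition of enzyme fluorescence in the single-dose primary screen is 50% or more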;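 note: 0% = DMSO with enzyme and 100% = substrate without enzyme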
SMARCA2 act conf = SMARCA2 (BRM) function activators, confirmation, cell-based, luminescence, triplicate; MG213 cells, MMTV-luciferase with dexamethasone, overnight; MG213 cells expressing E1A, Rb sequestered; DMSO wells 0%, reference activator 100%; activation, % at 9.1 µM; hit rate 30% among 3,500; shares compounds with SMARCA2 activ;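 active = activation above its plate's cutoff, the mean activation of tested wells plus 3 SD, cut at about 7.9% in these data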
GAL4-VP16 Luc = GAL4-VP16 luciferase reporter activation, counter-screen for SMARCA2 (BRM) activator project, cell-based, pG5luc, luminescence, high throughput; shares compounds with SMARCA2 activ; HEK293 GAL4-VP16 pG5luc reporter; scaled: DMSO wells 0%, SAHA wells 100%; activation, % at 9.1 µM; hit rate 41% among 3,500;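 active = activation above the solvent-only control well mean plus 3 SD, averaged across control plates, cut at about 5.2% in these data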
Numbers without * were called inactive; · = no result shown.

SMILES	SMARCA2 activ	KLK7 zymogen act	FXN GAA850 act	FAS TE block	SMARCA2 act conf	GAL4-VP16 Luc
CC1(C)Cc2c(sc(NC(=O)COc3cccc4ccccc34)c2C#N)C(C)(C)N1	54*	0	1	-1	41*	2
CCOc1ccc(CCNC(=O)COC(=O)c2cccc(S(=O)(=O)N(C)C)c2)cc1OCC	1	1	0	-4	·	·
CC(=O)c1ccc(NC(=S)NCCc2cccc(Cl)c2)cc1	8.0*	1	5	18	5	11*
CCNc1nc(NCC)nc(SCCOc2ccc(C)cc2)n1	9.6*	0	0	21	1	5
O=C(Cc1ccccc1Cl)Nc1cc(S(=O)(=O)N2CCOCC2)ccc1N1CCOCC1	8.0*	0	1	-1	4	0
CC(=O)NC1C(=O)N=C(SCC(=O)Nc2sc3c(c2C#N)CCCCCC3)NC1=O (centres undefined)	-1	0	-2	-8	·	·
Cn1c(=NC(=O)c2ccccc2[N+](=O)[O-])sc2cc(S(C)(=O)=O)ccc21	7	0	5	-9	·	·
O=c1cc(N2CCCC2)c(-c2ccccc2)n[nH]1	-1	1	2	-5	·	·
O=c1[nH]cnc2cc(-c3ccc(Br)cc3)sc12	10*	0	4	1	5	3
Cc1nn(-c2ccccc2)c(C)c1-c1cc(C(=O)N/N=C/c2ccc(O)cc2)[nH]n1	4	-1	-2	-2	·	·
C=CCn1cnc2c(c1=O)c1nc3ccccc3nc1n2/N=C/c1cccc(OC)c1OC	8.2*	0	0	-1	-4	4
CCOC(=O)c1c(C)oc2ccc(O)c(CN3CCCCC3)c12	0	0	1	-13	·	·
CSc1nsc(SCC(=O)Nc2ccc(C(C)=O)cc2)n1	13*	1	4	1	5	10*
N#CC1(NC(=O)COC(=O)c2ccccc2[N+](=O)[O-])CCCCC1	6	0	2	-6	·	·
Cc1ccc(NCCC(=O)c2cccc([N+](=O)[O-])c2)c(C)c1	8.6*	0	2	30	7	3
COc1cc(C)nc(Oc2ccc(=O)[nH]n2)n1	0	-1	1	-5	·	·
N#Cc1ccc2sn(-c3ccccc3)c(=O)c2c1	12*	0	1	-9	7.9*	11*
CC(Oc1ccc(Br)cc1)C(=O)O/N=C(\N)c1ccncc1 (centres undefined)	12*	0	-3	12	-4	0
NCC(=O)CCC(=O)O	-4	0	-1	-6	·	·
COc1cc(C)nc(NC(=O)NC(=O)c2ccc(C(F)(F)F)cc2)n1	8.1*	0	-2	1	0	0
CC(=O)C1=C(C)NC(=S)NC1c1cc([N+](=O)[O-])ccc1O (centres undefined)	-1	1	1	-2	·	·
Cc1cccc(NC(=O)c2ccccn2)c1C	8.3*	0	2	-7	13*	8.4*
Cc1csc2nc(CSc3nc4ccccc4o3)cn12	8.9*	1	4	-10	6	4
O=C(O)[C@@H]1CSC2c3ccccc3C(=O)N21 (some centres undefined)	-1	0	2	-1	·	·
COc1ccc(C(=O)NCC2CCCO2)cc1 (centres undefined)	2	-1	2	-10	·	·
N#Cc1ccccc1CN1C(=O)c2ccccc2S1(=O)=O	-2	0	1	1	·	·
CCOC(=O)C1=NN(c2ccc(F)cc2)C2=NC(C)=C(C(=O)OC)C(c3cccs3)N12 (centres undefined)	8.8*	0	2	15	-2	3
O=C1N(CCCO)CCC12CCC(c1ccccc1)CC2 (centres undefined)	-2	0	·	·	·	·
CCC(CC)C(=O)c1c[nH]c(C(=O)NCc2ccccc2)c1	0	0	1	0	·	·
O=C(COC(=O)CN1C(=O)c2ccccc2C1=O)Nc1ccc(S(=O)(=O)N2CCCC2)cc1	9.4*	0	0	-6	-6	0
